hDAT+cocaine: modulates human dopamine transporter uptake under cocaine; LLC-PK1 hDAT cells, [14C]-dopamine uptake with cocaine IC80; actives deviate in either direction; B-score at 10 µM; Q01959; AID 449768; 110,000 tested, 1.3% active;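 active = Z score or B-score, a plate-position-corrected score, falls beyond the plate's 99.7% confidence bounds, in either direction; inactive = both scores lie inside the 99.7% bounds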
Target sequence (Q01959 whole entry, looked up): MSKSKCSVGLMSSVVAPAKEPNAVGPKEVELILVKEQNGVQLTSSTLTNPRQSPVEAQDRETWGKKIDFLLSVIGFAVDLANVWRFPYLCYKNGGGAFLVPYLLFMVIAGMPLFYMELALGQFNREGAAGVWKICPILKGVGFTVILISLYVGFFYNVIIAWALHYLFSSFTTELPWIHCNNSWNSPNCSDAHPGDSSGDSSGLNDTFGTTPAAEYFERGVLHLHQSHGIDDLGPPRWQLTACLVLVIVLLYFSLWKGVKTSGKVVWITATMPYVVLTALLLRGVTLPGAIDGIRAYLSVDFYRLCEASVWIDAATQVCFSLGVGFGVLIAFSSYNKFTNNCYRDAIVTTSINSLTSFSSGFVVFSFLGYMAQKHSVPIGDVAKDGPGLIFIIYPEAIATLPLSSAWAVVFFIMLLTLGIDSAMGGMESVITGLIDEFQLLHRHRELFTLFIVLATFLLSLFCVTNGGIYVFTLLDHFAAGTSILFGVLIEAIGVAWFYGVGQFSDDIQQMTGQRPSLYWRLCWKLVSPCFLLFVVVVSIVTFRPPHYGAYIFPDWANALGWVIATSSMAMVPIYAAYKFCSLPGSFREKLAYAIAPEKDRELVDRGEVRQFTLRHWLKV
Cav32 inh: inhibitors of human Cav3.2 T-type calcium channel; Cav3.2-expressing cells, Fluo-4 calcium fluorescence FDSS; active compounds read low; B-score at 10 µM; 100,000 tested, 4% active;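 active = single-dose well whose peak fluorescence ratio is a statistical outlier from its plate by either plate-standardised score or position-corrected B-score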
PostGolgi yeast: growth inhibition of a yeast mutant, post-Golgi transport screen; inhibition, % at 10 µM; post-Golgi transport phenotypic cell assay; 98,000 tested, 0.9% active;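 also: yeast cells grown in 1536-well plates; yeast grown about 18 h at 30C before absorbance read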
PostGolgi ctrl: yeast control strain growth, post-Golgi counter-screen | efflux-deficient yeast background strain, growth absorbance A615, 16 h | inhibition, % at 10 µM | 98,000 tested, 5% active | AID 738
PLAP activator: human PLAP activation | AID 696 | 96,000 tested, 1.2% active | purified PLAP enzyme, luminescent substrate read-out; active compounds read high | activation fold at 20 µM; in the data active = activation fold above about 2
D1 mod: allosterically modulates the human D1 dopamine receptor. B-score at 10 µM. HEK293 D1, CRE-luciferase, dopamine EC30 potentiation; actives deviate in either direction. AID 641. 58,000 tested, 5.9% active;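 active = luminescence count or its row- and column-corrected plate score outside the 99.7% band of the plate's sample wells, on either side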
Of the large screens only hits and unclear results are named; the others gave an inactive call; ! = a repeat was not active. Hits are enriched below; roughly 12% of the tested compounds scored in any of these assays. Rule as the data show it, unless noted: active = inhibition above about 30%; inactive = the rest.

CCCCCCOC(=O)c1ccc(NC(=O)c2cc(OC)c(OC)c(OC)c2Br)cc1	PLAP activator 2 (no result: D1 mod)
CCOC(=O)COn1c(=O)c(-c2cccs2)[n+]([O-])c2ccccc21	none
Cc1oc(-c2ccccc2F)nc1CS(=O)(=O)CC(=O)N1CCCCCC1	none
Nc1scc2c(C(=O)N/N=C/c3ccc(Cl)cc3)nn(-c3ccccc3)c(=O)c12	none (no result: D1 mod)
COc1cc2c(cc1OC)C(C)N(C(=O)CCN1C(=O)C3C4C=CC(C4)C3C1=O)CC2 (stereo not drawn)	none (no result: Cav32 inh)
O=c1oc2c3c4c(cc2c(C(F)(F)F)c1CCN1CCOCC1)CCCN4CCC3	Cav32 inh -6.6 (no result: D1 mod)
O=C1CC(N2CCN(Cc3ccc4c(c3)OCO4)CC2)C(=O)N1c1ccccc1 (stereo not drawn)	PostGolgi ctrl 40
O=C(/C=C/Nc1ccc(F)cc1)c1ccco1	D1 mod -7.3
O=C(C1=C[C@H](c2csc3ccccc23)C[C@H](OCCCCO)O1)N1CCN(Cc2ccc3c(c2)OCO3)CC1	hDAT+cocaine 2.6 (no result: PostGolgi yeast, PostGolgi ctrl, PLAP activator, D1 mod)
O=C(c1ccco1)N1CCN(C(=O)C2CCCc3c2[nH]c2ccc(Cl)cc32)CC1 (stereo not drawn)	none
C=CCNC(=S)N1CCN(CCN=CC2=C(O)CC(c3cccs3)CC2=O)CC1 (stereo not drawn)	none (no result: D1 mod)
CC1CC(NC(=O)c2cnc3n(c2=O)CCS3)CC(C)(C)C1 (stereo not drawn)	hDAT+cocaine -2.6 (no result: PostGolgi yeast, PostGolgi ctrl, PLAP activator)
N#C/C(=C/c1ccc(Sc2nc3ccccc3[nH]2)o1)c1ccccc1F	PostGolgi yeast 41 (no result: D1 mod)
Nc1c(C(=O)NC2CCCCC2)nsc1C(=O)OCC(=O)NC1CCCCC1	PostGolgi ctrl 31
COc1cc(=O)n(C)c2c(O)cccc12	none (no result: PostGolgi yeast, PostGolgi ctrl, PLAP activator, D1 mod)
C=CCN1C(c2ccc(OCC)cc2)=CS/C1=C(\C#N)c1nnc2n1CCCCC2	hDAT+cocaine 3.8!
COc1ccc(S(=O)(=O)Nc2ccc(S(=O)(=O)Nc3nc(C)cc(C)n3)cc2)cc1OC	PostGolgi ctrl 32
CCN(CC)CCCNc1cc2n(c(=O)n1)CCc1cc(OC)c(OC)cc1-2	none
COc1ccc(C2CC(c3ccc(OC)cc3)n3nc(N)nc3N2)cc1 (stereo not drawn)	none (no result: PostGolgi yeast, PostGolgi ctrl)
CCOC(=O)COc1ccc(C(=O)NC2CCCCC2)cc1	D1 mod -5.6
O=C(C1=C[C@H](c2ccccc2)C[C@H](OCc2ccc(CO)cc2)O1)N1CCN(Cc2ccccc2)CC1	hDAT+cocaine 2.8 (no result: PostGolgi yeast, PostGolgi ctrl, PLAP activator, D1 mod)
COc1ccc(-n2c(N)c(C(=O)NCC3CCCO3)c3nc4ccccc4nc32)c(OC)c1 (stereo not drawn)	Cav32 inh -8.01, PLAP activator 2
COCCOC(=O)c1c(C)oc2ccc(OCC=C(C)C)cc12	none
CCOC(=O)c1cnc(SCc2cccc(C)c2)nc1N	Cav32 inh -4.9 (no result: D1 mod)
CC(C)OC(=O)CSc1nc2ncccc2[nH]1	none
Cc1ccc2cc(CN(CCN3CCOCC3)Cc3nnnn3Cc3ccco3)c(=O)[nH]c2c1C	none
COC(=O)/C=C1/S/C(=N/NC(=O)c2ccccc2)NC1=O	none (no result: D1 mod)
Cn1cccc1Cc1nnc(SCC(=O)Nc2ccc3c(c2)OCO3)n1-c1ccc(F)cc1	Cav32 inh -8.52
O=C(OCCN=C1NS(=O)(=O)c2ccccc21)C1CC(=O)N(c2ccc3ccccc3c2)C1 (stereo not drawn)	none (no result: D1 mod)
Fc1ccccc1Cc1nnc2n1N=C(c1ccc(Cl)cc1)CS2	none (no result: D1 mod)
O=[N+]([O-])c1ccc(/C=N/Nc2nc(N3CCCCC3)nc(N3CCCCC3)n2)o1	PostGolgi ctrl 49.1 (no result: D1 mod)
CCOC(=O)c1sc(-c2ccc(F)cc2)cc1N	none (no result: D1 mod)
Cc1cc(C)c2c(=O)n(CC(=O)N3CCC(Cc4ccccc4)CC3)sc2n1	PostGolgi ctrl 45 (no result: hDAT+cocaine, Cav32 inh)
CC(=O)Nc1cccc(NC(=O)CSc2nnc(Cc3cccn3C)n2-c2ccc(F)cc2)c1	none
CCOc1ccc(OCc2cccc(C(=O)N3CCOCC3)c2)cc1	D1 mod -6.7 (no result: hDAT+cocaine, Cav32 inh)
COc1cccc(-c2nc(CS(=O)(=O)CC(=O)NCCCN3CCc4ccccc4C3)c(C)o2)c1	Cav32 inh -5.7
CC(C)c1ccc2oc(-c3ccc(N)cc3)nc2c1	D1 mod -5.97 (no result: Cav32 inh)
O=C1CC(N(CCc2ccccc2)C(=S)Nc2cc(Cl)ccc2Cl)C(=O)N1c1c(Cl)cccc1Cl (stereo not drawn)	Cav32 inh -2.6 (no result: D1 mod)
Cc1ccc(N(Cc2ccc([N+](=O)[O-])cc2)C(=O)c2ccco2)cc1	Cav32 inh -6.71, PostGolgi ctrl 34.6 (no result: D1 mod)
O=C(CC12CCC(CC1)C2)NCc1ccc2c(c1)OCO2	none (no result: PostGolgi yeast, PostGolgi ctrl, PLAP activator, D1 mod)
COc1ccccc1C1/C(=C(\O)c2ccc3c(c2)OCCO3)C(=O)C(=O)N1CCCN(C)C (stereo not drawn)	none (no result: hDAT+cocaine, Cav32 inh, PostGolgi yeast, PostGolgi ctrl, D1 mod)
Cc1nc(-c2ccccc2O)n(-c2ccccc2)n1	none (no result: D1 mod)
O=C(NCc1ccccc1)c1cc2nc(C3CC3)cc(C(F)(F)F)n2n1	none (no result: D1 mod)
